Screens (PubChem BioAssay)
D2 PAM-1 = positive allosteric modulators of human D2 dopamine receptor; HEK293 T-REx D2, calcium flux, EC20 dopamine potentiation; potentiation, % at 10 µM; 340,000 tested, 0.34% active; AID 485347;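 active = potentiation over 3 SD above the plate norm, cut at about 30% in these data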; also: 0% is about no effect
Target sequence (P14416 whole entry, looked up): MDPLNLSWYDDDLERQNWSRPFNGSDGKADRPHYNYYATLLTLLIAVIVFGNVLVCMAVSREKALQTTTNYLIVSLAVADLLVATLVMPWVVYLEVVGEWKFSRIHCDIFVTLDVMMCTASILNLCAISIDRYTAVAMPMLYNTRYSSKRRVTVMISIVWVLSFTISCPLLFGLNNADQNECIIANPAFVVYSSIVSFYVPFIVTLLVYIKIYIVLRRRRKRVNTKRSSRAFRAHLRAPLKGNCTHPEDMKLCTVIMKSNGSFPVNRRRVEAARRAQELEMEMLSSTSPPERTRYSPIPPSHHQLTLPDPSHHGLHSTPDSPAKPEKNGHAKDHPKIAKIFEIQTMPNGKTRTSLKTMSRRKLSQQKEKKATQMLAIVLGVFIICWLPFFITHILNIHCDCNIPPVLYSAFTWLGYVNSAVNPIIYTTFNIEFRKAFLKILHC
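Using a no-wash calcium dye in inducible, force-coupled HEK293 Trex cells expressing D2, we tracked fluorescence each second for 180 s after compound, then for 180 s after EC20 dopamine to detect augmented signalling.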
D2 ag-1 = activates the human D2 dopamine receptor; P14416; DiscoveRx PathHunter D2 beta-arrestin, luminescence, 90 min; 100% = 57 uM dopamine signal; activation, % (test concentration not listed); 360,000 tested, 0.084% active; AID 624465; in the data active = activation above about 40%; inconclusive = between about 15% and that limit
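DiscoveRx PathHunter D2 beta-arrestin cells (2,100/well) attached overnight, then compound-stimulated 90 min at 37 C in HBSS/10 mM HEPES/0.1% Tween-20 buffer; beta-galactosidase complementation read by luminescence after 1 h at ambient temperature. Dopamine 57 uM final (EC100) as control.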
D2 ag-2 = activates the human D2 dopamine receptor | P14416 | HEK293 T-REx D2 cells, calcium flux agonist mode | activation, % at 2 µM | 340,000 tested, 0.53% active;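 active = activation over 3 SD above normal in the single-dose calcium agonist read, cut at about 30% in these data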; also: 0% is about no effect
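In this primary screen, compounds producing a positive calcium signal within 180 s of addition to tetracycline-induced, force-coupled HEK293 Trex D2 cells are flagged; cells are dye-loaded with a no-wash calcium kit beforehand.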
D2 antagonist = antagonizes the human D2 dopamine receptor; inhibition, % at 10 µM; P14416; 340,000 tested, 2% active; HEK293 TREx D2 cells, calcium flux, dopamine EC80; in the data active = inhibition above about 30%; inactive = below that, where a call was filed; also: 0% is about no effect
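Cells plated overnight at 30 C with tetracycline; no-wash calcium dye, 30–90 min RT; 10 s baseline; compound pinned; 180 s read; EC80 dopamine added; another 180 s read.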
D2 PAM-2 = positive allosteric modulators of human D2 dopamine receptor | P14416 | DiscoveRx D2 beta-arrestin cells, luminescence, 90 min; 100% = 57 uM dopamine signal | potentiation, % (test concentration not listed) | 360,000 tested, 0.23% active | AID 624464; in the data active = potentiation above about 50%; inconclusive = mostly about 30% to 49%
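D2 cells co-treated with compound plus 50 nM dopamine (EC20) for 90 min at 37 deg C to detect potentiation. Beta-arrestin recruitment was read as enzyme-fragment luminescence after 1 h at ambient temperature. Full response was set by 57 uM dopamine.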
* = called active by the depositor. This is a sample that favours compounds with a hit; in the whole collection about 2.4% have one here.

CC(=O)N1CCc2cc(Br)cc(S(=O)(=O)NCc3ccc(Cl)cc3)c21 was read as D2 PAM-1 -17, D2 ag-1 4, D2 ag-2 -1, D2 antagonist 68* and D2 PAM-2 -20.
COC(=O)c1[nH]c2c(c1C)C(=O)CC(c1ccc(C)cc1)C2 (configuration not stated) was read as D2 PAM-1 -1, D2 ag-1 1, D2 ag-2 0, D2 antagonist 32* and D2 PAM-2 -16.
CCCN1CCN(CCCNC(=O)c2cc3c(=O)oc4ccc(C)cc4c3s2)CC1 was read as D2 PAM-1 34*, D2 ag-1 -2, D2 ag-2 0, D2 antagonist 5 and D2 PAM-2 -11.
For Cc1c(Cl)cn2c(=O)cc(CN3CCN(c4ccc(F)cc4)CC3)nc2c1Cl the results were D2 PAM-1 -18, D2 ag-2 32* and D2 antagonist -24.
Screening CCOc1ccc(NC(=O)c2oc(=O)c3ccccc3c2-c2ccc(C)cc2)cc1 returned D2 PAM-1 -9 and D2 ag-2 1.
O=C(Nc1ccccc1)OC[C@@H]1C=CS(=O)(=O)N1Cc1ccc(Br)cc1 was read as D2 ag-1 -2 and D2 PAM-2 -3.
`CC(c1ccco1)N(C(=O)c1ccc(Cl)s1)c1ccccn1` (configuration not stated) gave D2 PAM-1 -6, D2 ag-1 8, D2 ag-2 34*, D2 antagonist -33 and D2 PAM-2 5.
`O=C(CSc1nnc(-c2ccc(Cl)cc2)n1-c1ccc(Cl)cc1)N/N=C/c1ccco1` gave D2 PAM-1 -9, D2 ag-1 11, D2 ag-2 -1, D2 antagonist -9 and D2 PAM-2 17.
`COc1ccccc1C1NC(=O)NC(C)=C1C(=O)OCc1ccccc1` (configuration not stated) gave D2 PAM-1 6, D2 ag-1 8, D2 ag-2 1, D2 antagonist 6 and D2 PAM-2 -2.
Screening CCc1ccc(OC2(C)CCN(Cc3ccc(SC)cc3)C2)cc1 (configuration not stated) returned D2 ag-1 3 and D2 PAM-2 -18.
CCC(C)c1ccccc1OCCCCN1CCCC1 (configuration not stated) was read as D2 PAM-1 -23, D2 ag-1 0, D2 ag-2 0, D2 antagonist 65* and D2 PAM-2 -33.
Screening CCc1ccc(NCc2cccn2-c2nnc(N3CCCCCC3)s2)cc1 returned D2 PAM-1 9.
`CCSc1nnc(NC(=O)c2ccc(Br)s2)s1` gave D2 PAM-1 0, D2 ag-1 -2, D2 ag-2 1, D2 antagonist -11 and D2 PAM-2 -18.
Screening COc1cccc(N2C(=O)C(CC(=O)Nc3ccc(F)cc3)N(CCC3=CCCCC3)C2=O)c1 (configuration not stated) returned D2 PAM-1 -27 and D2 ag-2 1.
`Cc1cc(C(=O)N2CCC2(C)C(=O)NS(=O)(=O)c2ccc(Cl)cc2)nn1C` (configuration not stated) gave D2 ag-1 -6 and D2 PAM-2 0.
Screening CCOc1ccccc1NC(=O)c1ccc(CN2CCc3ccccc3C2)cc1 returned D2 PAM-1 -19, D2 ag-1 -1, D2 ag-2 1, D2 antagonist 54* and D2 PAM-2 -20.
Screening CC1(C(=O)O)CCC(C(=O)Nc2ccc(OC(F)(F)Cl)cc2)C1(C)C (configuration not stated) returned D2 PAM-1 -5, D2 ag-1 2, D2 ag-2 1, D2 antagonist 43* and D2 PAM-2 -8.
OC1(c2ccc(F)cc2)CCN(Cc2cccnc2)CC1 was read as D2 PAM-1 -30, D2 ag-1 -6, D2 ag-2 1, D2 antagonist 34* and D2 PAM-2 -15.
`CCOC(=O)COc1cccc2c(=O)n(CC(=O)N3CCCCC3)ccc12` gave D2 PAM-1 5, D2 ag-1 2, D2 ag-2 0, D2 antagonist 21 and D2 PAM-2 -4.
CCCCCCn1c(=O)[nH]c2nc3cc(N)ccc3nc2c1=O was read as D2 PAM-1 3, D2 ag-1 6, D2 ag-2 85*, D2 antagonist 32* and D2 PAM-2 60*.
For O=C(Cc1cccs1)Nc1ccc(NC(=O)c2ccco2)cc1 the results were D2 PAM-1 -11, D2 ag-1 2, D2 ag-2 0, D2 antagonist 31* and D2 PAM-2 1.
CCCCCOc1ccccc1Cn1c(=O)oc2ccc(C)cc21 was read as D2 PAM-1 -8 and D2 ag-2 2.
Screening O=C(O)CC1SC(=Nc2ccccc2)N(c2ccccc2)C1=O (configuration not stated) returned D2 PAM-1 0, D2 ag-1 0, D2 ag-2 1, D2 antagonist 43* and D2 PAM-2 1.
Screening CCCCN(C(=O)C1CC(=O)N(c2ccc(C)cc2)C1)c1c(N)n(CCC)c(=O)[nH]c1=O (configuration not stated) returned D2 PAM-1 -6, D2 ag-1 -5, D2 ag-2 0, D2 antagonist 38* and D2 PAM-2 -26.
`CN(C)S(=O)(=O)c1ccc(Cl)c(NC(=O)CN2CCCCCC2)c1` gave D2 PAM-1 -30, D2 ag-1 -3, D2 ag-2 -3, D2 antagonist 34* and D2 PAM-2 -22.
Screening COc1cccc(OC)c1C(=O)N1CCN(Cc2ccc3c(c2)OCO3)CC1 returned D2 PAM-1 -2, D2 ag-1 -3, D2 ag-2 0, D2 antagonist 20 and D2 PAM-2 -10.
`O=C(CN1CCN(c2ccccc2)CC1)NC(=O)NCc1ccco1` gave D2 PAM-1 -11, D2 ag-1 2, D2 ag-2 39*, D2 antagonist -15 and D2 PAM-2 0.
`CCCNCC1COc2ccccc2O1` (configuration not stated) gave D2 PAM-1 -29, D2 ag-1 0, D2 ag-2 13, D2 antagonist 33* and D2 PAM-2 -14.
Screening O=[N+]([O-])c1ccc2ncnc(N3CCN(Cc4ccc5c(c4)OCO5)CC3)c2c1 returned D2 PAM-1 -19, D2 ag-1 inconclusive, D2 ag-2 77*, D2 antagonist 101* and D2 PAM-2 -27.
For O=C(Nc1sc2c(c1C(=O)O)CCC2)c1ccco1 the results were D2 PAM-1 5, D2 ag-1 1, D2 ag-2 0, D2 antagonist 4 and D2 PAM-2 -1.
